# Where two headings read alike, the source gives them in different places.
# Assays:
# Details in all cases: n = 1
# ERBB2 = test system: ERBB2
# ERBB3 = test system: ERBB3
# ERBB4 = test system: ERBB4
# ERK1 = test system: T1, ERK1
# T1 construct: gene MAPK3
# ERK2 = test system: T2, ERK2
# T2 construct: gene MAPK1
# ERK3 = test system: T3, ERK3
# T3 construct: gene MAPK6
# ERK4 = test system: T4, ERK4
# T4 construct: gene MAPK4
# ERK5 = test system: T5, ERK5
# T5 construct: gene MAPK7
# ERK8 = test system: T6, ERK8
# T6 construct: gene MAPK15
# ERN1 = test system: ERN1
# FAK = test system: T7, FAK
# T7 construct: gene PTK2
# FER = test system: FER
# FES = test system: FES
# FGFR1 = test system: FGFR1
# FGFR2 = test system: FGFR2
# FGFR3 = test system: FGFR3
# FGFR4 = test system: FGFR4
# FGR = test system: FGR
# FLT1 = test system: FLT1
# FLT3-autoinhibited = test system: FLT3-autoinhibited
# [1] = concentration: 1 μM, replicates: in singlicate
# 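Further: KINOMEscan kinase panel screen.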
smiles,measurement,setting,value
CC(C)(C)c1ccc(C(=O)Nc2cn3cc(-c4cccnc4)ccc3n2)cc1,%Inh,ERBB2; [1],34%
same,%Inh,ERBB3; [1],0%
same,%Inh,ERBB4; [1],1%
same,%Inh,ERK1; [1],0%
same,%Inh,ERK2; [1],18%
same,%Inh,ERK3; [1],14%
same,%Inh,ERK4; [1],23%
same,%Inh,ERK5; [1],20%
same,%Inh,ERK8; [1],16%
same,%Inh,ERN1; [1],12%
same,%Inh,FAK; [1],12%
same,%Inh,FER; [1],0%
same,%Inh,FES; [1],29%
same,%Inh,FGFR1; [1],27%
same,%Inh,FGFR2; [1],21%
same,%Inh,FGFR3; [1],16%
same,%Inh,FGFR4; [1],0%
same,%Inh,FGR; [1],19%
same,%Inh,FLT1; [1],22%
same,%Inh,FLT3-autoinhibited; [1],0%
CS(=O)(=O)c1ccc(-c2nc3n(c2-c2ccncc2)CCC3)cc1 [SKF-105942],%Inh,ERBB2; [1],32%
same,%Inh,ERBB3; [1],0%
same,%Inh,ERBB4; [1],0%
same,%Inh,ERK1; [1],0%
same,%Inh,ERK2; [1],0%
same,%Inh,ERK3; [1],0%
same,%Inh,ERK4; [1],100%
same,%Inh,ERK5; [1],0%
same,%Inh,ERK8; [1],0%
same,%Inh,ERN1; [1],18%
same,%Inh,FAK; [1],0%
same,%Inh,FER; [1],1%
same,%Inh,FES; [1],22%
same,%Inh,FGFR1; [1],0%
same,%Inh,FGFR2; [1],0%
same,%Inh,FGFR3; [1],2%
same,%Inh,FGFR4; [1],18%
same,%Inh,FGR; [1],43%
same,%Inh,FLT1; [1],11%
same,%Inh,FLT3-autoinhibited; [1],0%
Fc1cc(Cl)ccc1Nc1ccnc2cc(-c3ccc(CN4CCCCC4)o3)ccc12 [GW560116],%Inh,ERBB2; [1],1%
same,%Inh,ERBB3; [1],31%
same,%Inh,ERBB4; [1],4%
same,%Inh,ERK1; [1],0%
same,%Inh,ERK2; [1],0%
same,%Inh,ERK3; [1],0%
same,%Inh,ERK4; [1],8%
same,%Inh,ERK5; [1],0%
same,%Inh,ERK8; [1],0%
same,%Inh,ERN1; [1],0%
same,%Inh,FAK; [1],0%
same,%Inh,FER; [1],5%
same,%Inh,FES; [1],0%
same,%Inh,FGFR1; [1],0%
same,%Inh,FGFR2; [1],0%
same,%Inh,FGFR3; [1],0%
same,%Inh,FGFR4; [1],0%
same,%Inh,FGR; [1],31%
same,%Inh,FLT1; [1],15%
same,%Inh,FLT3-autoinhibited; [1],0%
COc1ccccc1CNC(=O)c1cc(C(=O)c2ccccc2C)c[nH]1 [GSK364507],%Inh,ERBB2; [1],21%
same,%Inh,ERBB3; [1],0%
same,%Inh,ERBB4; [1],30%
same,%Inh,ERK1; [1],0%
same,%Inh,ERK2; [1],2%
same,%Inh,ERK3; [1],4%
same,%Inh,ERK4; [1],13%
same,%Inh,ERK5; [1],0%
same,%Inh,ERK8; [1],0%
same,%Inh,ERN1; [1],0%
same,%Inh,FAK; [1],0%
same,%Inh,FER; [1],8%
same,%Inh,FES; [1],0%
same,%Inh,FGFR1; [1],0%
same,%Inh,FGFR2; [1],16%
same,%Inh,FGFR3; [1],4%
same,%Inh,FGFR4; [1],11%
same,%Inh,FGR; [1],23%
same,%Inh,FLT1; [1],18%
same,%Inh,FLT3-autoinhibited; [1],0%
CCCc1ccc(S(=O)(=O)NC2CCN(c3ccnc(Nc4ccc(F)cc4)n3)C2)cc1 (stereo not shown) [GSK1379715],%Inh,ERBB2; [1],7%
same,%Inh,ERBB3; [1],1%
same,%Inh,ERBB4; [1],25%
same,%Inh,ERK1; [1],0%
same,%Inh,ERK2; [1],18%
same,%Inh,ERK3; [1],0%
same,%Inh,ERK4; [1],13%
same,%Inh,ERK5; [1],0%
same,%Inh,ERK8; [1],15%
same,%Inh,ERN1; [1],0%
same,%Inh,FAK; [1],0%
same,%Inh,FER; [1],0%
same,%Inh,FES; [1],0%
same,%Inh,FGFR1; [1],0%
same,%Inh,FGFR2; [1],0%
same,%Inh,FGFR3; [1],2%
same,%Inh,FGFR4; [1],11%
same,%Inh,FGR; [1],23%
same,%Inh,FLT1; [1],18%
same,%Inh,FLT3-autoinhibited; [1],0%
CC(C)(C)c1ccc(C(=O)Nc2cn3cc(Cl)ccc3n2)cc1,%Inh,ERBB2; [1],14%
same,%Inh,ERBB3; [1],0%
same,%Inh,ERBB4; [1],0%
same,%Inh,ERK1; [1],0%
same,%Inh,ERK2; [1],0%
same,%Inh,ERK3; [1],0%
same,%Inh,ERK4; [1],0%
same,%Inh,ERK5; [1],0%
same,%Inh,ERK8; [1],0%
same,%Inh,ERN1; [1],0%
same,%Inh,FAK; [1],0%
same,%Inh,FER; [1],4%
same,%Inh,FES; [1],0%
same,%Inh,FGFR1; [1],12%
same,%Inh,FGFR2; [1],0%
same,%Inh,FGFR3; [1],0%
same,%Inh,FGFR4; [1],0%
same,%Inh,FGR; [1],0%
same,%Inh,FLT1; [1],43%
same,%Inh,FLT3-autoinhibited; [1],0%
O=c1cc(N2CCOCC2)nc2n(Cc3cccc(Cl)c3Cl)ccn12 [GSK2286295],%Inh,ERBB2; [1],0%
same,%Inh,ERBB3; [1],0%
same,%Inh,ERBB4; [1],0%
same,%Inh,ERK1; [1],0%
same,%Inh,ERK2; [1],6%
same,%Inh,ERK3; [1],0%
same,%Inh,ERK4; [1],27%
same,%Inh,ERK5; [1],0%
same,%Inh,ERK8; [1],2%
same,%Inh,ERN1; [1],0%
same,%Inh,FAK; [1],0%
same,%Inh,FER; [1],12%
same,%Inh,FES; [1],12%
same,%Inh,FGFR1; [1],0%
same,%Inh,FGFR2; [1],0%
same,%Inh,FGFR3; [1],5%
same,%Inh,FGFR4; [1],12%
same,%Inh,FGR; [1],16%
same,%Inh,FLT1; [1],26%
same,%Inh,FLT3-autoinhibited; [1],0%
COc1ccc(Nc2nccc(-c3cccc(NC(=O)c4cc5cc(F)ccc5[nH]4)c3)n2)cc1 [GSK1229782],%Inh,ERBB2; [1],58%
same,%Inh,ERBB3; [1],29%
same,%Inh,ERBB4; [1],34%
same,%Inh,ERK1; [1],13%
same,%Inh,ERK2; [1],17%
same,%Inh,ERK3; [1],17%
same,%Inh,ERK4; [1],24%
same,%Inh,ERK5; [1],28%
same,%Inh,ERK8; [1],0%
same,%Inh,ERN1; [1],2%
same,%Inh,FAK; [1],1%
same,%Inh,FER; [1],43%
same,%Inh,FES; [1],27%
same,%Inh,FGFR1; [1],21%
same,%Inh,FGFR2; [1],0%
same,%Inh,FGFR3; [1],13%
same,%Inh,FGFR4; [1],2%
same,%Inh,FGR; [1],60%
same,%Inh,FLT1; [1],17%
same,%Inh,FLT3-autoinhibited; [1],0%
Cl.c1ccc(-c2n[nH]cc2-c2ccnc(-c3ccc(CN4CCOCC4)cc3)c2)nc1 [GW776245],%Inh,ERBB2; [1],3%
same,%Inh,ERBB3; [1],52%
same,%Inh,ERBB4; [1],2%
same,%Inh,ERK1; [1],0%
same,%Inh,ERK2; [1],12%
same,%Inh,ERK3; [1],0%
same,%Inh,ERK4; [1],0%
same,%Inh,ERK5; [1],9%
same,%Inh,ERK8; [1],0%
same,%Inh,ERN1; [1],0%
same,%Inh,FAK; [1],31%
same,%Inh,FER; [1],3%
same,%Inh,FES; [1],3%
same,%Inh,FGFR1; [1],0%
same,%Inh,FGFR2; [1],15%
same,%Inh,FGFR3; [1],20%
same,%Inh,FGFR4; [1],1%
same,%Inh,FGR; [1],22%
same,%Inh,FLT1; [1],26%
same,%Inh,FLT3-autoinhibited; [1],0%
Cc1ccc(NC(=O)Nc2cccc(C(F)(F)F)c2)cc1 [GSK955403],%Inh,ERBB2; 1 µM,0%
same,%Inh,ERBB3; 1 µM,17%
same,%Inh,ERBB4; 1 µM,0%
same,%Inh,ERK1; 1 µM,0%
same,%Inh,ERK2; 1 µM,0%
same,%Inh,ERK3; 1 µM,0%
same,%Inh,ERK4; 1 µM,0%
same,%Inh,ERK5; 1 µM,5%
same,%Inh,ERK8; 1 µM,0%
same,%Inh,ERN1; 1 µM,0%
same,%Inh,FAK; 1 µM,1%
same,%Inh,FER; 1 µM,0%
same,%Inh,FES; 1 µM,0%
same,%Inh,FGFR1; 1 µM,1%
same,%Inh,FGFR2; 1 µM,0%
same,%Inh,FGFR3; 1 µM,5%
same,%Inh,FGFR4; 1 µM,0%
same,%Inh,FGR; 1 µM,0%
same,%Inh,FLT1; 1 µM,23%
same,%Inh,FLT3-autoinhibited; 1 µM,0%
O=C(Nc1n[nH]c2nc(-c3nccs3)c(Br)cc12)C1CCCC1 [SB-742609],%Inh,ERBB2; [1],0%
same,%Inh,ERBB3; [1],0%
same,%Inh,ERBB4; [1],0%
same,%Inh,ERK1; [1],10%
same,%Inh,ERK2; [1],2%
same,%Inh,ERK3; [1],0%
same,%Inh,ERK4; [1],100%
same,%Inh,ERK5; [1],0%
same,%Inh,ERK8; [1],60%
same,%Inh,ERN1; [1],12%
same,%Inh,FAK; [1],0%
same,%Inh,FER; [1],0%
same,%Inh,FES; [1],0%
same,%Inh,FGFR1; [1],0%
same,%Inh,FGFR2; [1],0%
same,%Inh,FGFR3; [1],0%
same,%Inh,FGFR4; [1],12%
same,%Inh,FGR; [1],20%
same,%Inh,FLT1; [1],29%
same,%Inh,FLT3-autoinhibited; [1],10%
